In the library only some 5.9% were active in any assay of this set; here they are far more common.
ATXN2 expr inh – Primary qHTS for Inhibitors of ATXN expression | hit rate 0.72% among 360,000 | AID 1745845, 2022 | HEK-293 ATXN2-luciferase reporter, luminescence, 24 h | Potency, µM (highest dose often 57 µM), hits mostly inhibitors; also: nearly all actives have a fitted effect of over 55% in size
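qHTS (up to 57 uM final) was run with 24 h compound exposure of reporter cells at 37 °C. Each well was multiplexed: SteadyGlo luminescence measured ATXN2-luciferase expression after a fluorogenic Gly-Phe-AFC viability readout (25 uM final).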
ATXN viability – Viability Counterscreen for Primary qHTS for Inhibitors of ATXN expression | Potency, µM (highest dose often 56.7 µM), actives largely listed as cytotoxic | S2 cells (HEK-293 line with an ATXN2-luciferase reporter) viability, CellTiter-Fluor protease fluorescence, 24 h | hit rate 0.49% among 400,000; also: nearly all actives have a fitted effect of over 40% in size
HepG2 tox – qHTS for Inhibitors of TGF-b: Cytotox Counterscreen. AID 588856, 2011. hit rate 0.76% among 410,000. Potency, µM (top dose mostly 46.1 µM), most hits filed as cytotoxic. HepG2 CAGA-GFP viability, ATP luminescence, 18 h
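CellTiter-Glo luminescence gave cytotoxicity after 18 hours at 37 degrees C. The cells were HepG2 CAGA-GFP in 1% FBS DMEM, stimulated with 500 pg/mL TGF-beta after compound addition. %Activity was normalised to no-cell wells (complete cell-killing) and DMSO (no toxicity), and curves were fitted and classified.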
TGFb inhibitor – qHTS for Inhibitors of TGF-b; HepG2 CAGA-GFP TGF-b/SMAD3 reporter, GFP fluorescence, 18 h; TGF-beta stimulated, 500 pg/mL final; Potency, µM (top dose mostly 46.1 µM), usual class: inhibitors; hit rate 1.2% among 410,000; also: nearly all actives have a fitted effect of over 65% in size
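Inhibition of TGF-beta-driven CAGA-GFP reporter expression in HEPG2 cells is measured by cellular GFP fluorescence after 18 h stimulation with 500 pg/mL recombinant TGF-beta in 1% FBS medium at 37 degrees C.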
KB-V1 MDR tox – qHTS assay for MDR1-selective chemotherapeutics: Primary screen using the drug-selected MDR subline cells KB-V1; AID 1347076, 2019; KB-V1 MDR cells viability, CellTiter-Glo, 72 h; hit rate 3.4% among 400,000; Potency, µM (highest dose often 46.1 µM), hits mostly cytotoxic; also: nearly all actives have a fitted effect of over 60% in size
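In this primary screen, KB-V1 cells overexpressing P-gp are incubated with library compounds (lowest to highest concentration) for 72 h at 37 degrees C before a luminescent ATP viability read.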
KB-3-1 cytotox – qHTS assay for MDR1-selective chemotherapeutics: Primary screen using the parental adenocarcinoma cell KB-3-1. KB-3-1 viability, CellTiter-Glo ATP luminescence, 72 h. Potency, µM (titrated, usually from 46.1 µM), hits mostly cytotoxic. hit rate 1.4% among 400,000. AID 1347075, 2019; also: nearly all actives have a fitted effect of over 60% in size
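Using CellTiter-Glo luminescence, growth of non-resistant KB-3-1 adenocarcinoma cells is assessed 72 h after pin-tool compound addition at 37 °C. Normalized responses across the concentration series yield fitted curves.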
Numbers stand for hits; n = inactive; u = inconclusive; x = not tested or not shown. Calls follow the shape of the dose curve; as a rule, active = well fitted curve in the direction sought with a large enough effect; inconclusive = small, poorly fitted or top-dose-only effect, or another doubt; inactive = no such curve, though single readings can be large; an effect the other way counts as inactive or inconclusive.

SMILES	ATXN2 expr inh	ATXN viability	HepG2 tox	TGFb inhibitor	KB-V1 MDR tox	KB-3-1 cytotox
COc1ccc(NS(=O)(=O)c2ccc(NC(=O)c3ccccn3)cc2)cc1	n	n	n	n	n	n
O=c1cc(-c2ccccc2)oc2ccc3ccccc3c12	x	n	n	n	21µM	n
Cc1ccc(COC(=O)c2[nH]c3c(c2C)C(=O)CC(c2ccc(N(C)C)cc2)C3)cc1 (stereo not given)	n	n	n	n	n	n
Cc1ccc(CNC(=O)Cn2ccn(-c3ccc(F)c(F)c3)c(=O)c2=O)cc1	x	x	n	n	x	x
CC12CCC=CC1C(c1ccc(C(F)(F)F)cc1)N(Cc1ccccc1)C2=O (stereo not given)	x	x	n	n	x	x
CNS(=O)(=O)c1cnccc1N1CCN(c2cccc(Cl)c2)CC1	n	n	n	n	n	n
COc1ccc(CN2CCC3C=CCC(C(=O)O)C3C2=O)cc1OC (stereo not given)	x	x	n	n	x	x
Cc1cc(C(=O)Nc2ccon2)cs1	n	n	n	n	n	n
C=CCn1c(COc2cccc(C)c2C)nnc1SCC(=O)N1CCN(c2ccccc2)CC1	u	n	n	4.5µM	n	u
CCOC(=O)Cn1c(=O)n(C2CCCCC2)c2nc(-c3ccc(OCC)cc3)nc(C(N)=O)c21	n	n	n	n	u	18.4µM
CCOc1cc(C)c(-c2onc(C(F)(F)F)c2-c2csc(C)n2)c(O)c1	u	u	n	u	13µM	u
CCC(=O)N1CCN(c2cc(N3CCCC3)c(F)cc2[N+](=O)[O-])CC1	x	n	n	n	u	n
CC1(C)Cc2ccccc2-c2nnc(SCC(=O)N3CCN(c4ccccc4)CC3)n21	u	n	n	u	2.3µM	12µM
Cc1cc(F)ccc1NC(=O)CCS(=O)(=O)c1ccc2c(c1)NC(=O)CO2	n	n	n	n	n	n
CCC(C)S(=O)(=O)c1oc(-c2cccs2)nc1S(=O)(=O)c1ccccc1 (stereo not given)	x	x	2µM	1.1µM	x	x
CCC1=Nc2cc(C(=O)NCc3ccc(C)cc3)ccc2Sc2ccc(C)cc21	x	x	n	n	x	x
CC(Oc1ccc(Cl)cc1Cl)C(=O)NCc1ccncc1 (stereo not given)	n	n	n	n	21µM	n
COc1ccccc1CCC(=O)Nc1ncc(C)s1	n	n	n	n	23.1µM	u
Cc1ccc2nc(SCC(=O)Nc3ccccc3N3CCOCC3)c(C#N)cc2c1	n	n	n	n	n	u
Cc1ccccc1OCC(=O)NCC(=O)OCC(=O)c1ccc(-c2ccccc2)cc1	x	x	n	n	u	u
Cc1ccc(-c2nn3c(C)nnc3s2)cc1N	n	n	n	n	u	u
O=C(CC(O)(c1ccccc1)c1ccccc1)Nc1ccccn1	n	u	n	n	15µM	n
Cc1ccccc1N=C(c1ccccc1)C1C(=O)c2ccccc2C1=O	n	n	n	u	21µM	u
Cc1ccc(OCC(=O)N(C)CC(=O)Nc2ccccc2Cl)c([N+](=O)[O-])n1	n	n	n	n	18.4µM	n
CCn1c(SCC(=O)Nc2ccc(OC)cc2)nc2nc3c(cc2c1=O)CCCC3	n	u	n	n	n	n
SMILES	ATXN2 expr inh	ATXN viability	HepG2 tox	TGFb inhibitor	KB-V1 MDR tox	KB-3-1 cytotox
CC1CCCCN1C(=O)COC(=O)c1cc([N+](=O)[O-])ccc1N (stereo not given)	n	n	n	n	16µM	n
COc1cccc(C(=O)NC2CC3CCCC(C2)N3CC(=O)Nc2ccccc2C(F)(F)F)c1 (stereo not given)	u	u	n	u	n	u
COc1ccccc1Nc1nn2c(=O)c3ccc(C(=O)NCCc4ccccc4)cc3nc2s1	x	x	3.16µM	2.24µM	x	x
CC(=O)c1c(N2CCN(Cc3ccccc3)CC2)nc(=S)n(Cc2ccccc2)c1C	n	n	n	u	2.9µM	u
COc1cccc(N(C(=O)c2ccco2)c2nc(-c3sc(NC(=O)c4ccco4)nc3C)cs2)c1	n	u	n	u	n	5.8µM
C#CCN1C=CC(=O)[C@@H](OC(=O)Nc2ccc(Br)cc2)[C@H]1c1ccccc1Br	u	u	n	13µM	n	n
CCOc1ccc(Nc2nc(NCC3CCCO3)c3ccccc3n2)cc1 (stereo not given)	u	u	n	11µM	u	u
CC[N+](C)(C)c1ccc(/C=C/c2ccnc3ccccc23)cc1	x	x	n	11.2µM	u	u
COC(=O)C1=CN(c2ccc(C)cc2)C(N)=C(C#N)C1c1ccc(OC)cc1 (stereo not given)	x	x	x	x	23.1µM	23.1µM
COc1ccccc1CNC(=O)c1ccc2nc(N3CCCCC3)sc2c1	n	n	n	n	n	n
CCOc1ccc(NC(=O)CN(C)C(=O)c2ccc(COc3ccccc3)o2)cc1OCC	n	n	n	n	n	n
Cc1ccc(CN2CCc3nnc(C(NC(=O)c4ccoc4)C(C)C)n3CC2)cc1C (stereo not given)	x	n	x	x	x	x
Cc1cc(F)ccc1S(=O)(=O)N1CCCOC1CNC(=O)C(=O)NCCc1c[nH]c2ccccc12 (stereo not given)	n	n	n	n	3.3µM	u
O=C(CCN1C(=O)C2C3C=CC(C3)C2C1=O)N1CCN(c2ccccn2)CC1 (stereo not given)	n	n	n	n	n	n
CC(C)OCCCN1C(=O)c2[nH]nc(-c3ccccc3O)c2C1c1cccc(Cl)c1 (stereo not given)	u	u	n	u	16.4µM	u
CC(=O)Nc1ccc(C(=O)Nc2ccc(S(=O)(=O)NCC3CCCO3)cc2)cc1 (stereo not given)	n	n	n	n	n	n
O=C1c2[nH]nc(-c3ccccc3O)c2C(c2ccc(Cl)cc2)N1Cc1ccco1 (stereo not given)	x	x	15.8µM	u	n	u
CCCCNC(=O)C(=O)Nc1ccc2c(c1)N(S(=O)(=O)c1cccs1)CCC2	x	u	n	n	2.3µM	2.1µM
CC(=O)N1N=C(c2ccccc2)CC1c1cn(Cc2ccccc2)c2ccccc12 (stereo not given)	n	n	n	u	15µM	u
CCN(C(=O)Cc1c(C(=O)O)c(C)cn1C)c1cccc(Cl)c1	n	n	n	n	n	n
Cc1oc(-c2ccc(C(=O)NCCC(C)C)cc2)nc1CN1CCc2ccccc21	n	u	n	n	u	7.31µM
O=C(Nc1ccon1)c1ccc(OC2CCCC2)cc1	n	n	n	n	18.4µM	n
Nc1ncnc2c1ncn2[C@@H]1O[C@H](C(=O)NS(=O)(=O)c2ccccc2[N+](=O)[O-])[C@@H](O)[C@H]1O	n	n	n	n	n	n

From PubChem
